Columns and labels:
Experiment in all cases: DAPPL (digital affinity profiling via proximity ligation, sequencing); 10 mM Tris-HCl pH 7.5, 50 mM NaCl, 1 mM DTT, 4% glycerol, room temperature, 30 min; GST-TFs on glutathione beads, 16-mer random dsDNA library, 0.1% formaldehyde crosslink after washing; high values mean tight binding
[1] = molecular target: T1, FEV (Homo sapiens, UniProt Q99581 1-238); settings: protein: recombinant; tags: N-terminal GST; dsDNA, one strand shown
T1 sequence: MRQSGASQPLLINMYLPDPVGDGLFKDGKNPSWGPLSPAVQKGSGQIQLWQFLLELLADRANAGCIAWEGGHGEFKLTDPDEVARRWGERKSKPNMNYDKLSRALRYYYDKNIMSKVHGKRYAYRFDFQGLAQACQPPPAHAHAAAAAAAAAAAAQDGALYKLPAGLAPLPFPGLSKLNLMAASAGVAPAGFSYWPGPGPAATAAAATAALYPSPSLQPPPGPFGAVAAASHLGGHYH
Method in brief: (§1)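 Human transcription factors carrying a GST fusion were produced in yeast, bound to glutathione beads, tagged with DNA barcodes and pooled together with a tag-only sample. Each pool was held with 200 nmole of a random double-stranded 16-mer DNA library in Tris/NaCl/DTT/glycerol buffer for 30 min at room temperature, then washed, crosslinked in 0.1% formaldehyde, proximity-ligated with BsaI/T4 ligase (1 h, 37 °C), PCR-amplified and sequenced on an Illumina NextSeq500. Binding signal is the read frequency of each hexamer for a given factor divided by its frequency in the tag-only sample.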

[2] = molecular target: ETV5 (Homo sapiens, UniProt P41161 1-510); settings: protein: recombinant; tags: N-terminal GST; dsDNA, one strand shown
Chain of ETV5 (P41161 whole entry): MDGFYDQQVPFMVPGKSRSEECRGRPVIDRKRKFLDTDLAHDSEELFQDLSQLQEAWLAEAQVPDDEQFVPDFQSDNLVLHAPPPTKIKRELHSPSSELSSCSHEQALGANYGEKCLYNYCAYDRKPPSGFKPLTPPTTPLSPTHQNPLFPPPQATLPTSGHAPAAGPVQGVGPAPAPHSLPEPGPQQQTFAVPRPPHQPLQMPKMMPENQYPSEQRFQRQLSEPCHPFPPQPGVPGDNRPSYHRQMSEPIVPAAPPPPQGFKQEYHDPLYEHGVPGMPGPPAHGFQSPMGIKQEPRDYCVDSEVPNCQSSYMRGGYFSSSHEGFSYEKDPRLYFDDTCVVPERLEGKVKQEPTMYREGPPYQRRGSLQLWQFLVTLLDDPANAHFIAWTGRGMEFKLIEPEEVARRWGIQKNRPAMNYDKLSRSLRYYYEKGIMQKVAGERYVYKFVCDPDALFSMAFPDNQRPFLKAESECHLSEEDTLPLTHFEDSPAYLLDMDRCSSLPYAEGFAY
Method in brief: as §1

[3] = molecular target: HSF1 (Homo sapiens, UniProt Q00613 1-529); settings: protein: recombinant; tags: N-terminal GST; chain copies: 3; dsDNA, one strand shown
Chain of HSF1 (Q00613 whole entry): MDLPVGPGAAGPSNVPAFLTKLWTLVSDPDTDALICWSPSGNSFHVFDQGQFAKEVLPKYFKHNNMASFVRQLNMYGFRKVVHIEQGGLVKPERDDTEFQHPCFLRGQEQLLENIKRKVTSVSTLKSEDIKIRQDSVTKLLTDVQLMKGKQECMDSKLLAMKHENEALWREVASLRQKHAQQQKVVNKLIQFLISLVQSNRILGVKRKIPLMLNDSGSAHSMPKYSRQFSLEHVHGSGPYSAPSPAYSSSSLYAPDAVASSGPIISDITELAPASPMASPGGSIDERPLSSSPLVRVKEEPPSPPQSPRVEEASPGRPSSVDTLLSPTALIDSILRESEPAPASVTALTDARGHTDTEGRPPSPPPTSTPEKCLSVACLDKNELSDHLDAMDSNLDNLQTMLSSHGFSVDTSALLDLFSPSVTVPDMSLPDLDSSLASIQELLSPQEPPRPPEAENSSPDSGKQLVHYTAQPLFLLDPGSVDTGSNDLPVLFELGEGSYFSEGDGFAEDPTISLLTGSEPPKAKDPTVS
Method in brief: as §1

[4] = molecular target: T2, SPIC (Homo sapiens, UniProt Q8N5J4 1-248); settings: protein: recombinant; tags: N-terminal GST; dsDNA, one strand shown
T2 sequence: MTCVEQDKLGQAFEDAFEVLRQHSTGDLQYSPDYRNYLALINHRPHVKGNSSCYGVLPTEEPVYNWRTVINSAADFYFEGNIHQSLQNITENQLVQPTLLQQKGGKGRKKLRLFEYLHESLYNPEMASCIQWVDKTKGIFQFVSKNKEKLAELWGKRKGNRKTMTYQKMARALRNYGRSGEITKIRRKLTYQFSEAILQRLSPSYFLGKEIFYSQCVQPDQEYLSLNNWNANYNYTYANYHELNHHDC
Method in brief: as §1

[5] = molecular target: ELF4 (Homo sapiens, UniProt Q99607 1-663); settings: protein: recombinant; tags: N-terminal GST; dsDNA, one strand shown
Chain of ELF4 (Q99607 whole entry): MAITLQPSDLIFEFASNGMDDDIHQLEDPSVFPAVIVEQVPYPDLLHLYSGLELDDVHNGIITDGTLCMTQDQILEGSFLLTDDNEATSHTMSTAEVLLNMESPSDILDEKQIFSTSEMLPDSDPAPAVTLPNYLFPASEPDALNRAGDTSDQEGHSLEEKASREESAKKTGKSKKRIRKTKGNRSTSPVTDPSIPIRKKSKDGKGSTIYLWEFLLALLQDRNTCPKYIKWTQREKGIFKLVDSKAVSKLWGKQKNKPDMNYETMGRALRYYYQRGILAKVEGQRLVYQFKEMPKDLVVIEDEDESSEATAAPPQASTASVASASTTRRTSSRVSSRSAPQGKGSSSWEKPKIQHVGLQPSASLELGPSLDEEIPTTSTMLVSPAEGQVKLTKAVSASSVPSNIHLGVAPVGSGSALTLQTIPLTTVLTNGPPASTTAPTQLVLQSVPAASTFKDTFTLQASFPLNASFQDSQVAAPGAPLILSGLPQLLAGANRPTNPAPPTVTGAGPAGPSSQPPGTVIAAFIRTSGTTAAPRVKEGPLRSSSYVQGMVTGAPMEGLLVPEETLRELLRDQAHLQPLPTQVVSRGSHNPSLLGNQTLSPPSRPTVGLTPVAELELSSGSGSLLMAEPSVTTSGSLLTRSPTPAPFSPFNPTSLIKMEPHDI
Method in brief: as §1

[6] = molecular target: T3, ELK4 (Homo sapiens, UniProt P28324-2 1-405); settings: protein: recombinant; tags: N-terminal GST; dsDNA, one strand shown
T3 sequence: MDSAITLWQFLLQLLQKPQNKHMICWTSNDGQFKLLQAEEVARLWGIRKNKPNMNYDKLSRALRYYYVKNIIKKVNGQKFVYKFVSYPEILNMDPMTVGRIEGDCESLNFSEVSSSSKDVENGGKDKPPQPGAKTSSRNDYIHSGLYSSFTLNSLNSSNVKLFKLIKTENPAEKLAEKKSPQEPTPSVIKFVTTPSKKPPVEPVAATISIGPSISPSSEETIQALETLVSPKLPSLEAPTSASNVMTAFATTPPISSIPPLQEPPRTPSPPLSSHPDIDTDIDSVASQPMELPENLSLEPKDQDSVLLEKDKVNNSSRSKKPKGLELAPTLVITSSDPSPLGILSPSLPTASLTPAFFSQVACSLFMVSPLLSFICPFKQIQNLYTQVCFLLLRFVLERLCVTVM
Method in brief: as §1

[7] = molecular target: T4, ETV2 (Homo sapiens, UniProt O00321 1-342); settings: protein: recombinant; tags: N-terminal GST; dsDNA, one strand shown
T4 sequence: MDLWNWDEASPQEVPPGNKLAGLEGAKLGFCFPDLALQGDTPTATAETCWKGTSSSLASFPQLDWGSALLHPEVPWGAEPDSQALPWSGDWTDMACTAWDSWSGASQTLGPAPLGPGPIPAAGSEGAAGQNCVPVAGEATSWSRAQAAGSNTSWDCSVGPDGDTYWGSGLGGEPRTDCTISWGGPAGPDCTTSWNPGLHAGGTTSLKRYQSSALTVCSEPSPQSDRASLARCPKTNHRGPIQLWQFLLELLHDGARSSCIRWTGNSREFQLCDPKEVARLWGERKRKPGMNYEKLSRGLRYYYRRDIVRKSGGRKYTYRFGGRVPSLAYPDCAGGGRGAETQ
Method in brief: as §1

[8] = molecular target: T5, ELF3 (Homo sapiens, UniProt P78545 1-371); settings: protein: recombinant; tags: N-terminal GST; dsDNA, one strand shown
T5 sequence: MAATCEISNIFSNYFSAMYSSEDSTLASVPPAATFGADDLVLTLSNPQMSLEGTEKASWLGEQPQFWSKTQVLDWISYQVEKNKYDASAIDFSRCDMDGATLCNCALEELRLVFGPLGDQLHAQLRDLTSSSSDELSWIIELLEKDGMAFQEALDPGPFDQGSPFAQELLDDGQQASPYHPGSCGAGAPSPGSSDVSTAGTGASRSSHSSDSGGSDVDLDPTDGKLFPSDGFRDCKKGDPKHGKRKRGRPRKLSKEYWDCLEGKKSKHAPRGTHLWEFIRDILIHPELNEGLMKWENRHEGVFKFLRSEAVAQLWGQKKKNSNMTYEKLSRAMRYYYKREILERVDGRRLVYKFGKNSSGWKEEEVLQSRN
Method in brief: as §1

[9] = molecular target: CRX (Homo sapiens, UniProt O43186 1-299); settings: protein: recombinant; tags: N-terminal GST; dsDNA, one strand shown
Chain of CRX (O43186 whole entry): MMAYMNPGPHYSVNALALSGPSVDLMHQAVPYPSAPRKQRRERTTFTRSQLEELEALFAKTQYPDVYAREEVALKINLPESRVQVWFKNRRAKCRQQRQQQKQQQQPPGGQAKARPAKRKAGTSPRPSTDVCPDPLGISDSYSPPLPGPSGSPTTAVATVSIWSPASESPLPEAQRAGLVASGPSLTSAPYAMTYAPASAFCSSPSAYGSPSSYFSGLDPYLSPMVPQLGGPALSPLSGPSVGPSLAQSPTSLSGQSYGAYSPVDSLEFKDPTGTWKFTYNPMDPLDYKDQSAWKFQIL
Method in brief: as §1

[10] = molecular target: ETV1 (Homo sapiens, UniProt P50549 1-477); settings: protein: recombinant; tags: N-terminal GST; dsDNA, one strand shown
Chain of ETV1 (P50549 whole entry): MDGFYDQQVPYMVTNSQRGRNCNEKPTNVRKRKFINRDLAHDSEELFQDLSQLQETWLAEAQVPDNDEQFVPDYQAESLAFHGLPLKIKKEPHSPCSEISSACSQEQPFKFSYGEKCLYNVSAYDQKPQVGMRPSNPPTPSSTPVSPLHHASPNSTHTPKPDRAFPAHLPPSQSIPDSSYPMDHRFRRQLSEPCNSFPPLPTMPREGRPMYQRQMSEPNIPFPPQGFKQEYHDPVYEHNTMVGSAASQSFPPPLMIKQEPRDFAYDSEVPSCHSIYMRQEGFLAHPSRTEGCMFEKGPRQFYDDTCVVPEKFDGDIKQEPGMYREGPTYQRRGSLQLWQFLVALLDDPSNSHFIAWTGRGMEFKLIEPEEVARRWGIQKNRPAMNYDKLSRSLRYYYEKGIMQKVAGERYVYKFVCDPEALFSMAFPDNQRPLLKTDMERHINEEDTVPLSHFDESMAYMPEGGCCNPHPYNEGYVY
Method in brief: as §1

AACTAT
binding signal [1]: 1.31 fold enrichment (6-mer frequency, TF over GST control) | binding signal [2]: 1.37 fold enrichment (6-mer frequency, TF over GST control) | binding signal [3]: 1.33 fold enrichment (6-mer frequency, TF over GST control) | binding signal [4]: 1.43 fold enrichment (6-mer frequency, TF over GST control) | binding signal [5]: 1.36 fold enrichment (6-mer frequency, TF over GST control) | binding signal [6]: 1.45 fold enrichment (6-mer frequency, TF over GST control) | binding signal [7]: 1.49 fold enrichment (6-mer frequency, TF over GST control) | binding signal [8]: 1.26 fold enrichment (6-mer frequency, TF over GST control) | binding signal [9]: 1.26 fold enrichment (6-mer frequency, TF over GST control) | binding signal [10]: 1.43 fold enrichment (6-mer frequency, TF over GST control)
